From the antibiotic and cytotoxicity screens of Wong et al. (2023)
Screen size: about 39,000 compounds; about 3,300 (8.5%) were called active. The full list was thinned out, with actives kept by preference.

tested on: HepG2; experiment: cytotoxicity call (relative viability < 0.9); conditions: 10 µM

Row | SMILES | cytotoxicity call
1 | CCCCS(=N)(=O)CC[C@@H](N)C(=O)O (stereo partly specified) | inactive
2 | Nc1ccn(C2OC(CO)C(O)C2O)c(=O)n1 (stereo unspecified) | inactive
3 | C[C@H](CO)N1C[C@H](C)[C@H](CN(C)Cc2ccc(C(F)(F)F)cc2)OCCCC[C@H](C)Oc2ccc(NC(=O)Nc3ccc4c(c3)OCO4)cc2C1=O | inactive
4 | C[C@@H]1CN([C@H](C)CO)S(=O)(=O)c2ccc(C#Cc3cccc(F)c3)cc2O[C@@H]1CN(C)S(=O)(=O)c1cn(C)cn1 | inactive
5 | CC(=O)N(C)C[C@H]1Oc2ncc(C#C[C@@H](C)O)cc2C(=O)N([C@@H](C)CO)C[C@H]1C | inactive
6 | C[C@H](CO)N1C[C@H](C)[C@H](CN(C)S(C)(=O)=O)Oc2ccc(NS(=O)(=O)c3ccccc3)cc2C1=O | inactive
7 | COc1ccc(Br)cc1S(=O)(=O)NC(=O)/C=C/c1ccccc1Cc1ccc2ccccc2c1 | inactive
8 | OC[C@H]1O[C@H]([S][Au])[C@H](O)[C@@H](O)[C@@H]1O | active
9 | C[C@@H]1CCCCO[C@H](CN(C)Cc2ccc(Cl)c(Cl)c2)[C@H](C)CN([C@@H](C)CO)C(=O)c2cc(NC(=O)NC3CCCCC3)ccc2O1 | inactive
10 | Cc1cc(-c2ccc(NN=C3C=Cc4c(S(=O)(=O)O)cc(S(=O)(=O)O)c(N)c4C3=O)c(C)c2)ccc1NN=C1C=Cc2c(S(=O)(=O)O)cc(S(=O)(=O)O)c(N)c2C1=O | active
11 | O=C(C[C@@H]1C[C@@H]2c3cc(NC(=O)NC4CCCC4)ccc3O[C@@H]2[C@@H](CO)O1)NCc1ccc2c(c1)OCO2 | inactive
12 | CCS(=O)(=O)N1C[C@]2(CN(C2)S(=O)(=O)c2cn(cn2)C)c2c(n(c3cc(ccc23)OC)C)[C@H]1CO | inactive
13 | C[C@@H]1CN([C@@H](C)CO)C(=O)c2cccc(NC(=O)c3nc4ccccc4s3)c2O[C@H]1CN(C)Cc1ccc(-c2ccccc2)cc1 | inactive
14 | COc1ccc(NC(=O)N(C)C[C@H]2Oc3ccc(NC(=O)CCCCCC(=O)Nc4ccccc4N)cc3CC(=O)N([C@H](C)CO)C[C@H]2C)cc1 | inactive
15 | C[C@@H]1CN([C@@H](C)CO)C(=O)c2cc(NS(=O)(=O)c3ccc(Cl)cc3)ccc2O[C@@H](C)CCCCO[C@H]1CN(C)Cc1ccc2c(c1)OCO2 | active
16 | C[C@H]1CN([C@@H](C)CO)C(=O)c2cccc(NC(=O)C3CCCCC3)c2O[C@@H]1CN(C)Cc1ccc(C(F)(F)F)cc1 | inactive
17 | COc1ccccc1C(=O)Nc1ccc2c(c1)C(=O)N(C)[C@H]1CC[C@@H](CC(=O)NCc3ccc(Cl)c(Cl)c3)O[C@@H]1CO2 | active
18 | NC(=O)C1(N2CCCCC2)CCN(CCCC(=O)c2ccc(F)cc2)CC1 | inactive
19 | C[C@@H]1CCCCO[C@@H](CN(C)C(=O)Nc2ccc3c(c2)OCO3)[C@@H](C)CN([C@@H](C)CO)C(=O)c2cc(NC(=O)Nc3ccc4c(c3)OCO4)ccc2O1 | inactive

Row | SMILES | cytotoxicity call
20 | C[C@H](CO)N1C[C@H](C)[C@@H](CN(C)Cc2ccc(Oc3ccccc3)cc2)Oc2ccc(NC(=O)Nc3cccc4ccccc34)cc2C1=O | inactive
21 | O=C(C[C@H]1C=C[C@@H](NC(=O)c2cccc(F)c2)[C@@H](CO)O1)NCCN1CCCC1 | inactive
22 | COc1ccc(C#Cc2cnc3c(c2)C(=O)N([C@H](C)CO)C[C@@H](C)[C@@H](CN(C)C(=O)CN(C)C)O3)cc1 | inactive
23 | NNC(=O)Cc1nc2ccccc2[nH]1 | inactive
24 | C[C@@H]1CN([C@H](C)CO)C(=O)c2cc(NS(=O)(=O)c3ccccc3)ccc2O[C@@H](C)CCCCO[C@@H]1CN(C)Cc1ccc2c(c1)OCO2 | active
25 | C[C@@H]1CCCCO[C@@H](CN(C)C(=O)Cc2ccccc2)[C@@H](C)CN([C@@H](C)CO)C(=O)c2cc(NC(=O)NC3CCCCC3)ccc2O1 | inactive
26 | CCCNC(=O)COc1cccc([C@@H](CCc2ccc(OC)c(OC)c2)OC(=O)[C@@H]2CCCCN2C(=O)C(=O)C(C)(C)CC)c1 | active
27 | COc1ccc(NC(=O)Nc2ccc3c(c2)C(=O)N([C@@H](C)CO)C[C@@H](C)[C@@H](CN(C)Cc2ccccc2)OCCCC[C@@H](C)O3)cc1 | active
28 | COc1cccc(OC)c1O | inactive
29 | COc1ccc(NC(=O)N(C)C[C@@H]2OCCCC[C@@H](C)Oc3ccc(NC(=O)Nc4c(C)noc4C)cc3C(=O)N([C@@H](C)CO)C[C@H]2C)cc1 | inactive
30 | COc1ccc(NC(=O)N(C)C[C@@H]2Oc3ccc(NC(=O)CCCCCC(=O)Nc4ccccc4N)cc3CC(=O)N([C@@H](C)CO)C[C@@H]2C)cc1 | inactive
31 | Cc1ccc(S(=O)(=O)N(C)C[C@H]2Oc3ccc(NC(=O)NC(C)C)cc3C(=O)N([C@@H](C)CO)C[C@@H]2C)cc1 | inactive
32 | CO[C@H](CN(C)S(=O)(=O)c1cccc(Cl)c1)[C@@H](C)CN([C@@H](C)CO)S(=O)(=O)c1ccc(Cl)cc1 | inactive
33 | C[C@@H]1CCCCO[C@H](CN(C)C(=O)Nc2cccc3ccccc23)[C@@H](C)CN([C@H](C)CO)C(=O)c2cc(NS(=O)(=O)c3ccc(F)cc3)ccc2O1 | active
34 | C[C@@H]1CCCCO[C@H](CN(C)Cc2ccccc2)[C@H](C)CN([C@@H](C)CO)C(=O)c2cc(NC(=O)c3ccncc3)ccc2O1 | inactive
35 | COCC(=O)N1C[C@H](C)[C@@H](OC)CN(C)C(=O)c2cc(NC(=O)Nc3ccccc3)ccc2OC[C@H]1C | inactive
36 | Cc1ccc(OCc2ccc(Cl)cc2)c(C(C)(C)C)c1 | inactive
37 | Cc1cc(C(=O)Nc2cccc3c2O[C@H](CN(C)S(=O)(=O)c2ccc(Cl)cc2)[C@@H](C)CN([C@H](C)CO)C3=O)n(C)n1 | inactive
38 | C[C@H]1CN([C@@H](C)CO)C(=O)c2cc(C#Cc3cccc(F)c3)cnc2O[C@@H]1CN(C)CC1CCOCC1 | inactive

Row | SMILES | cytotoxicity call
39 | COCC#Cc1cnc2c(c1)C(=O)N([C@H](C)CO)C[C@@H](C)[C@H](CN(C)C(=O)c1cnccn1)O2 | inactive
40 | CC(=O)OC[C@H]1O[C@@H](n2ccc(=O)[nH]c2=O)[C@H](OC(C)=O)[C@@H]1OC(C)=O | inactive
41 | C[C@@H]1CN([C@H](C)CO)C(=O)CCCn2cc(nn2)CO[C@H]1CN(C)C(=O)Nc1ccc2c(c1)OCO2 | inactive
42 | C[C@H]1CN([C@@H](C)CO)C(=O)CCCn2nncc2CO[C@@H]1CN(C)C(=O)Nc1ccccc1C(F)(F)F | inactive
43 | COc1ccccc1CNC(=O)C[C@H]1C[C@H]2c3cc(NC(=O)Cc4ccncc4)ccc3O[C@H]2[C@H](CO)O1 | inactive
44 | C[C@@H]1CN([C@@H](C)CO)S(=O)(=O)c2ccc(-c3ccc(C(=O)N(C)C)cc3)cc2O[C@H]1CN(C)C(=O)C1CC1 | inactive
45 | O=C(C[C@H]1CC[C@H]2[C@@H](COC[C@@H](O)CN2C(=O)c2ccc(F)cc2)O1)NCCCN1CCOCC1 | inactive
46 | CC(C)(C)S(=O)N1Cc2cc(C(=O)NCc3ccc4c(c3)OCO4)nc(-c3cccc(C#CCC4CCCC4)c3)c2[C@@H]1CCO (stereo partly specified) | inactive
47 | C[C@@H]1CN([C@H](C)CO)C(=O)Cc2cc(NC(=O)NC3CCCCC3)ccc2O[C@H]1CN(C)S(C)(=O)=O | inactive
48 | C[C@@H]1CN([C@@H](C)CO)C(=O)c2cc(NS(=O)(=O)c3cccs3)ccc2O[C@@H](C)CCCCO[C@@H]1CN(C)C(=O)Nc1cccc2ccccc12 | inactive
49 | C[C@@H]1CN([C@@H](C)CO)C(=O)c2c(c3ccccc3n2C)-c2ccccc2CO[C@@H]1CN(C)CC1CCCCC1 | active
50 | COC(=O)c1c(C(=O)OC)c2n(c(=O)c1-c1ccccc1)[C@@H]1c3ccccc3O[C@@](CO)([C@@H]1CO)N2C | inactive
51 | COC[C@@H]1c2nnn(C)c2CCN1S(=O)(=O)c1cn(C)cn1 | inactive
52 | Cc1cc(C)c(N(Cc2ccccc2)S(=O)(=O)c2ccc(OCCNC(=O)c3cc4ccccc4o3)cc2)c(C(=O)NO)c1 | active
53 | COc1ccc(S(=O)(=O)Nc2ccc3c(c2)CC(=O)N([C@H](C)CO)C[C@H](C)[C@H](CN(C)Cc2ccc(Cl)c(Cl)c2)O3)cc1 | active
54 | Cc1ccc(S(=O)(=O)N(C)C[C@@H]2OCCCC[C@H](C)Oc3ccc(NC(=O)NC4CCCCC4)cc3C(=O)N([C@H](C)CO)C[C@H]2C)cc1 | active
55 | C[C@@H]1CCCCO[C@@H](CN(C)Cc2ccc(Cl)c(Cl)c2)[C@@H](C)CN([C@H](C)CO)C(=O)c2cc(NS(=O)(=O)c3ccccc3)ccc2O1 | active
56 | C[C@@H]1CCCCO[C@@H](CN(C)C(=O)Cc2ccccc2)[C@@H](C)CN([C@H](C)CO)C(=O)c2cc(NC(=O)C3CCCCC3)ccc2O1 | inactive
